In PubChem BioAssay AID1159580 (chemical genetic matrix, 2015):
The whole screen tested about 5,500 compounds, of which about 2,000 (36%) were called active. Another 18% or so got no clear call; they are omitted. No stated cut-off is given here; in the data, active means normalized growth mostly below about 0.91 (no sharp cut-off); inconclusive means no clear call, values can overlap the other calls; inactive means mostly above about 0.92. This is one part of the list.

Assay: chemical genetic growth profiling, strain panel (AID 1159580);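 further: tested at 20 µM; growth read once vehicle control cultures reached saturation at 30 °C; 1 = growth at the plate median or of vehicle wells; lower values mean less growth of the strain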
Conditions: growth OD

Measured: normalized growth

C[C@]12CCC(=O)C=C1CCC1C2[C@@H](O)C[C@@]2(C)C1CC[C@]2(O)C(=O)CO (stereo partly drawn)
inactive: S. cerevisiae deletion strains, locus YJR075W, strain HOC1, hits give low values 1.01 | S. cerevisiae deletion strains, locus YKL009W, strain mrt4, hits give low values 0.992 | S. cerevisiae deletion strains, locus YKL068W, hits give low values 1.01 | S. cerevisiae deletion strains, locus YKL085W, strain MDH1 (second series), hits give low values 0.998 | S. cerevisiae deletion strains, locus YKL085W, strain MDH1, hits give low values 0.998 | S. cerevisiae deletion strains, locus YKL160W, strain elf1, hits give low values 0.955 | S. cerevisiae deletion strains, locus YKR001C, strain vps1, hits give low values 0.971 | S. cerevisiae deletion strains, locus YKR026C, strain gcn3, hits give low values 0.993 | S. cerevisiae deletion strains, locus YKR091W, strain srl3, hits give low values 0.999 | S. cerevisiae deletion strains, locus YLL001W, strain dnm1, hits give low values 0.994 | S. cerevisiae deletion strains, locus YLL026W, hits give low values 0.982 | S. cerevisiae deletion strains, locus YLL041C, strain sdh2, hits give low values 0.99 | S. cerevisiae deletion strains, locus YLR027C, strain aat2, hits give low values 1 | S. cerevisiae deletion strains, locus YLR039C, strain RIC1, hits give low values 1.05 | S. cerevisiae deletion strains, locus YLR058C, strain SHM2, hits give low values 1.02 | S. cerevisiae deletion strains, locus YLR102C, strain apc9, hits give low values 0.993 | S. cerevisiae deletion strains, locus YLR113W, strain HOG1, hits give low values 0.99 | S. cerevisiae deletion strains, locus YLR221C, strain rsa3, hits give low values 0.985 | S. cerevisiae deletion strains, locus YLR258W, strain gsy2, hits give low values 0.971 | S. cerevisiae deletion strains, locus YLR262C, strain YPT6 (second series), hits give low values 1 | S. cerevisiae deletion strains, locus YLR262C, strain YPT6, hits give low values 1.08 | S. cerevisiae deletion strains, locus YLR268W, strain sec22, hits give low values 0.977 | S. cerevisiae deletion strains, locus YLR320W, strain mms22, hits give low values 0.986 | S. cerevisiae deletion strains, locus YLR330W, strain CHS5, hits give low values 1.01 | S. cerevisiae deletion strains, locus YLR342W, strain FKS1 (second series), hits give low values 1.01 | S. cerevisiae deletion strains, locus YLR342W, strain FKS1, hits give low values 0.999 | S. cerevisiae deletion strains, locus YLR357W, strain rsc2, hits give low values 0.957 | S. cerevisiae deletion strains, locus YLR370C, strain arc18, hits give low values 1 | S. cerevisiae deletion strains, locus YLR371W, strain rom2, hits give low values 0.971 | S. cerevisiae deletion strains, locus YLR384C, strain iki3, hits give low values 0.998 | S. cerevisiae deletion strains, locus YLR418C, strain cdc73, hits give low values 1.01 | S. cerevisiae deletion strains, locus YML016C, strain PPZ1, hits give low values 1.02 | S. cerevisiae deletion strains, locus YML032C, strain rad52, hits give low values 1.01 | S. cerevisiae deletion strains, locus YML120C, strain ndi1, hits give low values 1.01 | S. cerevisiae deletion strains, locus YML124C, strain tub3, hits give low values 0.994 | S. cerevisiae deletion strains, locus YMR058W, strain fet3, hits give low values 1.01 | S. cerevisiae deletion strains, locus YMR078C, strain ctf18, hits give low values 0.998 | S. cerevisiae deletion strains, locus YMR125W, strain sto1, hits give low values 0.96 | S. cerevisiae deletion strains, locus YMR129W, hits give low values 0.993 | S. cerevisiae deletion strains, locus YMR205C, strain PFK2, hits give low values 0.967 | S. cerevisiae deletion strains, locus YMR223W, strain ubp8, hits give low values 0.993 | S. cerevisiae deletion strains, locus YMR231W, strain pep5, hits give low values 1 | S. cerevisiae deletion strains, locus YMR263W, strain SAP30, hits give low values 1.02 | S. cerevisiae deletion strains, locus YMR307W, strain GAS1, hits give low values 1.04 | S. cerevisiae deletion strains, locus YNL067W, strain RPL9B, hits give low values 1.02 | S. cerevisiae deletion strains, locus YNL071W, strain lat1, hits give low values 1.01 | S. cerevisiae deletion strains, locus YNL153C, strain GIM3, hits give low values 1.03 | S. cerevisiae deletion strains, locus YNL183C, strain NPR1, hits give low values 0.939 | S. cerevisiae deletion strains, locus YNL209W, strain ssb2, hits give low values 0.99 | S. cerevisiae deletion strains, locus YNL233W, strain BNI4, hits give low values 1.02 | S. cerevisiae deletion strains, locus YNL248C, strain rpa49, hits give low values 0.989 | S. cerevisiae deletion strains, locus YNL250W, strain rad50, hits give low values 1.01 | S. cerevisiae deletion strains, locus YNL271C, strain bni1, hits give low values 0.995 | S. cerevisiae deletion strains, locus YNL298W, strain CLA4, hits give low values 1.01 | S. cerevisiae deletion strains, locus YNL307C, strain MCK1, hits give low values 0.995 | S. cerevisiae deletion strains, locus YNL322C, strain KRE1 (second series), hits give low values 0.969 | S. cerevisiae deletion strains, locus YNL322C, strain KRE1, hits give low values 1.01 | S. cerevisiae deletion strains, locus YNR049C, strain mso1, hits give low values 0.999 | S. cerevisiae deletion strains, locus YNR052C, strain pop2, hits give low values 0.999 | S. cerevisiae deletion strains, locus YOL012C, strain htz1 0.617 | S. cerevisiae deletion strains, locus YOL147C, strain pex11, hits give low values 1.02 | S. cerevisiae deletion strains, locus YOR001W, strain rrp6, hits give low values 1.01 | S. cerevisiae deletion strains, locus YOR061W, strain CKA2, hits give low values 1.02 | S. cerevisiae deletion strains, locus YOR069W, strain VPS5, hits give low values 1.01 | S. cerevisiae deletion strains, locus YOR070C, strain gyp1, hits give low values 0.966 | S. cerevisiae deletion strains, locus YOR080W, strain dia2, hits give low values 1.01 | S. cerevisiae deletion strains, locus YOR083W, strain WHI5, hits give low values 0.945 | S. cerevisiae deletion strains, locus YOR106W, strain vam3, hits give low values 0.971 | S. cerevisiae deletion strains, locus YOR136W, strain idh2, hits give low values 0.985 | S. cerevisiae deletion strains, locus YOR144C, strain elg1, hits give low values 0.995 | S. cerevisiae deletion strains, locus YOR184W, strain ser1, hits give low values 0.993 | S. cerevisiae deletion strains, locus YOR231W, strain MKK1, hits give low values 0.99 | S. cerevisiae deletion strains, locus YOR265W, strain rbl2, hits give low values 0.985 | S. cerevisiae deletion strains, locus YOR270C, strain vph1, hits give low values 0.996 | S. cerevisiae deletion strains, locus YOR290C, strain snf2, hits give low values 0.983 | S. cerevisiae deletion strains, locus YOR316C, strain cot1, hits give low values 0.994 | S. cerevisiae deletion strains, locus YPL051W, strain arl3, hits give low values 0.927 | S. cerevisiae deletion strains, locus YPL055C, strain LGE1, hits give low values 1.02 | S. cerevisiae deletion strains, locus YPL078C, strain atp4, hits give low values 0.97 | S. cerevisiae deletion strains, locus YPL106C, strain sse1, hits give low values 0.926 | S. cerevisiae deletion strains, locus YPL240C, strain hsp82, hits give low values 0.992 | S. cerevisiae deletion strains, locus YPL256C, strain CLN2, hits give low values 0.949 | S. cerevisiae deletion strains, locus YPR119W, strain clb2, hits give low values 0.99 | S. cerevisiae deletion strains, locus YPR141C, strain kar3, hits give low values 0.999 | S. cerevisiae deletion strains, locus YPR163C, strain tif3, hits give low values 0.986 | S. cerevisiae deletion strains, locus YPR167C, strain met16, hits give low values 0.991 | S. cerevisiae deletion strains, strain wtn01, hits give low values 0.972 | S. cerevisiae strains, strain wild type, hits give low values 1.02
